According to publication PMC4336329 (PLoS ONE, 2015):
Among all 310,000 compounds or so, about 14,000 (4.5%) showed an effect of 50% or more. The effect is printed as a negative number. Only a selection was taken, and strong results are over-represented in it overall.

Biological target: human ether-à-go-go-related gene (hERG) potassium channel (human, UniProt Q12809)
Assay: primary screen, population patch clamp on CHO cells stably expressing hERG; higher = less effect of the substance
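Further: peak tail current of the secondary pulse compared with the same well before compound.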

human ether-à-go-go-related gene (hERG) potassium channel, sequence (Q12809 whole entry, looked up): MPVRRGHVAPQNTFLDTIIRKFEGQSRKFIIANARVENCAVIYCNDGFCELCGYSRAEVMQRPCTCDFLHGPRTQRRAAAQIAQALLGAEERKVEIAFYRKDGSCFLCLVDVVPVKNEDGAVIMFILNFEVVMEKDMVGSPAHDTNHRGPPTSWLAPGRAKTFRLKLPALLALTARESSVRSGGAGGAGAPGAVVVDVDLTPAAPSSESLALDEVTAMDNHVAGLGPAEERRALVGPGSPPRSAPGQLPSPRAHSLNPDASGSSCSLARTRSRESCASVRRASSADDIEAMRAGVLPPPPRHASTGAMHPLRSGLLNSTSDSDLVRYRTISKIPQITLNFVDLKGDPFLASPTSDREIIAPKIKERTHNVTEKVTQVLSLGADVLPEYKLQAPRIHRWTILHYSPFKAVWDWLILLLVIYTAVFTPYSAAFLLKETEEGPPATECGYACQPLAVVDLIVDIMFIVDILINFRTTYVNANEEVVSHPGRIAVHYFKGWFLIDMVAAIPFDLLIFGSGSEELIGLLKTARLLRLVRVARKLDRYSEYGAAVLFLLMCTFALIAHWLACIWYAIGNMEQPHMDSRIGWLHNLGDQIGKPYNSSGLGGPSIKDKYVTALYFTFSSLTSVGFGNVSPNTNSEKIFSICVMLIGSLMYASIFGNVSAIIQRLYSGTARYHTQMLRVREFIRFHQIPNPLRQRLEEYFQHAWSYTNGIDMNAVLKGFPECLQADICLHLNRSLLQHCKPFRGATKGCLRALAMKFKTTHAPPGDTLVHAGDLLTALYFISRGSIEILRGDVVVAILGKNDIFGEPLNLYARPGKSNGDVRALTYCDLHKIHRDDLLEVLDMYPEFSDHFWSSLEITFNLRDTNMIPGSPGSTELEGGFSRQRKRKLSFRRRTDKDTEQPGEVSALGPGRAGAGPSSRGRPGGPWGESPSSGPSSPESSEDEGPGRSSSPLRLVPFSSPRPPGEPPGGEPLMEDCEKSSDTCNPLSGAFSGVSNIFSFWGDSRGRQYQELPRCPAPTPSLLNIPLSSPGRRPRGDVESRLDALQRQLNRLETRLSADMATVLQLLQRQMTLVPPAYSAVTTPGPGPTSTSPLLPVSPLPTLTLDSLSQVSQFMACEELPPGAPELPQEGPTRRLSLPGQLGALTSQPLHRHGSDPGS

| Compound | hERG current change (%, negative = inhibition) at 10uM |
| --- | --- |
| Cc1ccc(C2=NS(=O)(=O)N(C)C(C(=O)NCc3ccccc3)=C2)cc1 | -0.52% |
| CC(Oc1ccccc1)c1nnc(N)s1 (stereo not shown) | -1.12% |
| Cc1ccc(S(=O)(=O)N2CCN(Cc3nc4ccccc4[nH]3)CC2)cc1C | -45.1% |
| CCOC(=O)C1CCN(C(=O)C(C)Oc2ccc(Br)cc2)CC1 (stereo not shown) | -16.1% |
| CCOC(=O)N1CCN(CC(=O)N2c3ccccc3CC2C)CC1.O=C(O)C(=O)O (stereo not shown) | 10.4% |
| O=C1CCCc2c1cc(C(=O)NCc1ccco1)c(=O)n2-c1ccc(Cl)cc1 | -69.3% |
| N#Cc1ccccc1NC(=S)NC(=O)c1cccnc1 | 13.7% |
| O=C(OCc1ccc([N+](=O)[O-])cc1)C1CC(=O)N(c2ccccc2)C1 (stereo not shown) | -69.1% |
| CC(=O)c1sc(NC(=O)c2cc(=O)c3ccccc3o2)nc1C | 10.1% |
| CCOC(=O)N1CCN(Cc2nc(N)nc(Nc3ccc(Cl)cc3)n2)CC1 | -72.4% |
| CCCCNCc1cc(Br)c(OCC(=O)NCc2ccccc2)c(OC)c1.Cl | -39.4% |
| COc1ccc(Br)c(C(=O)N2CCN(S(=O)(=O)/C=C/c3ccccc3)CC2)c1 | -58.8% |
| Cc1cc(/C=C(\C#N)C(=O)NCCc2c[nH]c3ccccc23)c(C)n1C | 3.85% |
| CCN(CC)CCN(Cc1cc2cc(C)ccc2[nH]c1=O)C(=S)NCc1ccco1 | -43.4% |
| COC(=O)c1ccc(-c2nc(CN3CCCN(C(=O)c4ccco4)CC3)c(C)o2)cc1 | -41.4% |
| CC1CCCCN1C(=O)/C(=C\c1ccccc1)c1ccccc1 (stereo not shown) | -17.4% |
| COc1cc(CN(CCN(C)C)Cc2ccccc2)ccc1OCc1ccccc1.O=C(O)C(=O)O | -31% |
| COc1cccc(NC(=O)CN2CCCCCC2)c1.Cl | 11.6% |
| CCOC(=O)N1CCN(CC(O)COc2c(C)cc(C)cc2C)CC1.Cl (stereo not shown) | -18% |
| CCCCOC(=O)CN1C(=O)c2ccc(C(=O)OCCCC)cc2C1=O | 4.54% |
| CCOC(=O)C1(CCc2ccccc2)CCN(Cc2ccn[nH]2)CC1 | -72.5% |
| O=c1[nH]nc(N/N=C/c2ccc(Cl)cc2Cl)c(=O)[nH]1 | -1.17% |

| Compound | hERG current change (%, negative = inhibition) at 10uM |
| --- | --- |
| COc1ccc(S(=O)(=O)N2CCOCC2)cc1C(=O)N(C)CCOc1ccc(Cl)cc1 | -79.8% |
| O=C(Nc1ccccc1N1CCCC1)c1cccnc1 | -0.385% |
| Cc1ccc2oc(=O)c3cnn(CC(=O)N(CCCN4CCOCC4)Cc4ccco4)c3c2c1 | -57.5% |
| COCCNC(=O)c1cccc(OC2CCN(Cc3ccccc3OC(F)F)CC2)c1 | 2.5% |
| Cc1cc(N=NC(=O)c2ccccc2)ccc1O | 4.74% |
| COc1ccccc1-c1nnc(NC(=O)c2ccc(S(=O)(=O)N3CCCC3)cc2)o1 | -17.3% |
| O=C(c1ccccc1OCc1ccccc1Br)N1CCN(c2ncccn2)CC1 | -37.2% |
| CCOC(=O)N1CCN(Cc2nc(N)nc(Nc3ccc(OC)cc3)n2)CC1 | -62.4% |
| CC(=O)Oc1ccc(C(=O)Nc2cccc(-c3nnc(-c4ccco4)o3)c2)cc1 | 0.775% |
| CN1CCN(C(=O)CN(C)S(=O)(=O)c2cc(Cl)ccc2Cl)CC1 | 4.23% |
| O=C(CCc1nc2ccccc2c(=O)[nH]1)NC1CCN(Cc2ccccc2)CC1 | -0.782% |
| COc1ccc(C)cc1NC(=O)CN1CCN(S(=O)(=O)c2ccc(F)cc2)CC1 | 7.19% |
| COc1ccc(-c2nn(-c3ccccc3)cc2CNCCN2CCOC2=O)c(F)c1 | -11.9% |
| CCCS(=O)(=O)N1CCC(C(=O)NCCc2ccccc2)CC1 | 1.42% |
| CN(C(=O)COC(=O)c1ccc(-c2ccc(O)cc2)cc1)C1CCS(=O)(=O)C1 (stereo not shown) | 10.8% |
| COc1ccc(NC(=S)NCc2ccco2)cc1 | 9.23% |
| O=[N+]([O-])c1cc(Br)c(O)c(/C=N/Nc2nnnn2-c2cccc3ccccc23)c1 | 0.778% |
| O=C(CN(Cc1ccccc1)C(=O)c1csnn1)NCCc1ccccc1 | -18.9% |
| O=C(CN1CCN(CC(=O)Nc2ccc3c(c2)OCO3)CC1)Nc1ccc(F)cc1 | -73.4% |
| Cc1cc(C)cc(NC(=O)C(c2ccccc2)N2CCN(CC(=O)NC3CC3)CC2)c1 (stereo not shown) | -28.3% |
| CCOC(=O)c1ccc(N=c2sc(C(=O)OC)cc(=O)n2Cc2ccco2)cc1 | 13.7% |
| COc1ccccc1C1CCN(Cc2cccc3ccccc23)CC1 | -13.9% |

| Compound | hERG current change (%, negative = inhibition) at 10uM |
| --- | --- |
| COc1ccc(CC(=O)NC(=S)Nc2ccc(S(N)(=O)=O)cc2)cc1 | -17.6% |
| Nc1nc(NCc2ccccc2)nc(NCc2ccccc2)c1[N+](=O)[O-] | 16.2% |
| COc1cccc(NC(=S)N2CCN(C/C=C/c3ccccc3)CC2)c1 | -44.7% |
| CCN(CC)c1ccc2cc(C(N)=O)c(=N)oc2c1 | -58.5% |
| COC(=O)Cc1csc(Nc2ccc(Cl)cc2)n1 | 7.01% |
| Cc1ccc(-c2cnco2)cc1 | 11.9% |
| Cc1cc(=O)[nH]c(SCC(=O)Nc2ccc(S(=O)(=O)N3CCOCC3)cc2)n1 | -3.3% |
| Cc1ccc(-c2nc(CS(=O)(=O)CC(=O)NCc3cccc(F)c3)c(C)o2)cc1 | 9.53% |
| O=C(Nn1c(-c2ccccc2)nc2ccccc2c1=O)c1ccco1 | 3.87% |
| Cn1nnnc1P(=O)(c1ccccc1)c1ccccc1 | 7.84% |
| O=C1CC(N2CCSCC2)C(=O)N1c1cccc(Br)c1 (stereo not shown) | -3.54% |
| CCCCCC(=O)N1CC2(CC(c3cccc(NC(=O)CC)c3)=NO2)C[C@H]1C(N)=O (stereo partly shown) | -11.6% |
| Br.CCCCC1CC(CSC(=N)N)OC1=O (stereo not shown) | -1.27% |
| CN1C2CCC1CC(NC(=O)c1ccc(Cl)cc1)C2 (stereo not shown) | 7.55% |
| Cl.OC(COC(c1ccc(Cl)cc1)c1ccc(Cl)cc1)CN1CCN(c2ccccn2)CC1 (stereo not shown) | -82.4% |
| CCn1c(SCC(=O)Nc2nc(-c3ccc(C)cc3)cs2)nnc1-c1ccccc1 | -1.44% |
| Cn1cc(C(O)CN2CCCCC2)c2ccccc21 (stereo not shown) | 9.26% |
| CCCc1cnc(N2CCN(C(=O)c3ccc(OC)cc3)CC2)nc1 | -52.4% |
| COc1ccc(CN2CCN(c3ccccc3F)CC2)cc1O | -66.5% |
| COc1ccc(NC(=O)CN2C(=O)C(C)Oc3ccc(C)cc32)cc1 (stereo not shown) | 3.11% |
| O=C(c1cccn2c(=O)c3cc(Cl)ccc3nc12)N1CCN(Cc2ccc3c(c2)OCO3)CC1 | -75.2% |
| Cc1ccccc1NC(=O)c1c(C)[nH]c(=S)c(C#N)c1-c1ccc(Cl)cc1 | 21.1% |

| Compound | hERG current change (%, negative = inhibition) at 10uM |
| --- | --- |
| CN1CCN(C(=O)COc2ccc3ccccc3c2)CC1 | -3.47% |
| C=CCOc1ccc(Br)cc1CNCCO.Cl | 0.469% |
| CS(=O)(=O)c1cccc(C(=O)Nc2cccc(-c3nc4ccccc4[nH]3)c2)c1 | -56.7% |
| O=C(Nc1cccc(S(=O)(=O)N2CCCCCC2)c1)C1CCN(C(=O)c2ccc(Cl)cc2)CC1 | -41.9% |
| CCOC(=O)N1CCN(Cc2nc(N)nc(Nc3ccc(Oc4ccccc4)cc3)n2)CC1 | -70.7% |
| COc1ccc(CCNCC(=O)Nc2ccc(OC(F)F)cc2)cc1 | -75.8% |
| O=C(O)c1ccccc1OC(C(=O)Nc1cc(Cl)cc(Cl)c1)c1ccccc1 (stereo not shown) | 13.5% |
| COc1ccc(CNC(=O)COc2ccc(F)cc2)cc1 | 2.33% |
| Cc1ccc(Nc2c(-c3ccccn3)nc3cc(C)ccn23)cc1 | -48.1% |
| CCCCc1ccc(NC(=O)CC(C)C)cc1 | -6.78% |
| COc1ccc(C(=O)CCN2CCC(C)CC2)cc1.Cl | -30% |
| c1ccc2nc3c(nc2c1)CCCC3 | 17.2% |
| CCc1ccc(NC(=O)CSc2nc(=O)n(CCCN3CCOCC3)c3c2CCCC3)cc1 | -54.7% |
| COc1ccc(NS(=O)(=O)c2cccc(C(=O)NCC3(N4CCOCC4)CCCCC3)c2)cc1 | -36.7% |
| COc1ccc(/C=C/C(=O)NCCCN2CCCC2)cc1 | -44.5% |
| CCOC(=O)c1[nH]c(C)c(C(=O)OCC(=O)N(Cc2ccccc2)C(C)C)c1C | -15.8% |
| Cc1ccc(-n2ncc3ccccc3c2=O)cc1Cl | -3.72% |
| CCN(CC(=O)Nc1ccccc1C(F)(F)F)C(=O)CCc1nc2ccccc2c(=O)[nH]1 | 12.5% |
| COc1ccc(NC(=O)CN(C)CC(=O)Nc2cccc(C(C)=O)c2)cc1 | 18.5% |
